{
  "source": "paper PMC4336329",
  "about": "(PLoS ONE, 2015)",
  "note": "Screen size: about 310,000 compounds; about 14,000 (4.5%) showed an effect of 50% or more. Effects have a minus sign here. The entries come from a sample that favours strong results as a whole.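 Further: peak tail current of the secondary pulse compared with the same well before compound.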",
  "data": [
    {"target": "human ether-à-go-go-related gene (hERG) potassium channel (human, UniProt Q12809)", "sequence (Q12809 whole entry, looked up)": "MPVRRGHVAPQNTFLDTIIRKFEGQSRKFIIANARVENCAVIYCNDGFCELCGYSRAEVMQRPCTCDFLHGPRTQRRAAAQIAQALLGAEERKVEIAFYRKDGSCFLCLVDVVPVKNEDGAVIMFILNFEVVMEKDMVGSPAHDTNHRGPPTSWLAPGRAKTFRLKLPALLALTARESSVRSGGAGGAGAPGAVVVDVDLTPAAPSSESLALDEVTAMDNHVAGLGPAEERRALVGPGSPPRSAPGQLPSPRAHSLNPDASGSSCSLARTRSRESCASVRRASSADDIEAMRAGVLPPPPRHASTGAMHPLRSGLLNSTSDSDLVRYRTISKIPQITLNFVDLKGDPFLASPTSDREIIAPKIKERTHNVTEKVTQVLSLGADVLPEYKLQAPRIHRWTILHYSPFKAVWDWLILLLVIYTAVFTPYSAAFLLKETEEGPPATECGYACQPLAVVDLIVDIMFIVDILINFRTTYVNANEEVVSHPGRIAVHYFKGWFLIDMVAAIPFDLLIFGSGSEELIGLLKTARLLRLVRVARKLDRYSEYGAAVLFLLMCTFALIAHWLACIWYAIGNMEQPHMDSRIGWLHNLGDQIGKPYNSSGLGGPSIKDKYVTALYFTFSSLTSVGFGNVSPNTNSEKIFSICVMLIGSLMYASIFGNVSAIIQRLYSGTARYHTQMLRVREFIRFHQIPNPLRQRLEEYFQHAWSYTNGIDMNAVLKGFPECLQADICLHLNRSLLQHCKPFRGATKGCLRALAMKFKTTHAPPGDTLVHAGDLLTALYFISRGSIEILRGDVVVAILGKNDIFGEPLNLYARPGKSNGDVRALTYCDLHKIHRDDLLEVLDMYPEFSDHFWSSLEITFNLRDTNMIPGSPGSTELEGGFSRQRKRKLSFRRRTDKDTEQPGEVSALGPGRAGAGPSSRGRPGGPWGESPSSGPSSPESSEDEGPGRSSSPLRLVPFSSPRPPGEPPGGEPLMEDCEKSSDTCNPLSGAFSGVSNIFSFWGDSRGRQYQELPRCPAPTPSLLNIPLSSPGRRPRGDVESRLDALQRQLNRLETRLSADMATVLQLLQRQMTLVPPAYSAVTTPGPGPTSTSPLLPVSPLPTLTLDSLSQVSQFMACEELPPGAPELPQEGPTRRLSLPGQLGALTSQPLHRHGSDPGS", "assay": "primary screen, population patch clamp on CHO cells stably expressing hERG; higher = less effect of the substance", "units": {"hERG current change (%, negative = inhibition) at 10uM": "%"}, "values": [
      {"molecule": "Cc1ccc(-c2cccc(CN3CCN(C(C)C)C(CCO)C3)c2)o1", "note": "(centres unmarked)", "hERG current change (%, negative = inhibition) at 10uM": 13.4},
      {"molecule": "Cc1ccc(S(=O)(=O)Nc2cccc(C(=O)NCC(c3ccco3)N3CCCC3)c2)cc1F", "note": "(centres unmarked)", "hERG current change (%, negative = inhibition) at 10uM": -38.5},
      {"molecule": "Cc1ccccc1Nc1c(-c2ccc(N3CCOCC3)cc2)nc2cnccn12", "hERG current change (%, negative = inhibition) at 10uM": -1.1},
      {"molecule": "O=C1NC(=S)N/C1=C/c1cc([N+](=O)[O-])ccc1N1CCOCC1", "hERG current change (%, negative = inhibition) at 10uM": -62.9},
      {"molecule": "CC(C)CCn1c(CN2CCN(Cc3ccccc3)CC2)nc2c1c(=O)[nH]c(=O)n2C", "hERG current change (%, negative = inhibition) at 10uM": -17.6},
      {"molecule": "Cc1ccc(/C=C/c2nc3ccccc3s2)s1", "hERG current change (%, negative = inhibition) at 10uM": 3.83},
      {"molecule": "COCc1cc(CN2CCN(CCCc3ccccc3)C(CCO)C2)ccc1OC", "note": "(centres unmarked)", "hERG current change (%, negative = inhibition) at 10uM": -66.1},
      {"molecule": "O=C(c1cccc(F)c1)N1CCN(c2ccc([N+](=O)[O-])c(N3CCCCC3)c2)CC1", "hERG current change (%, negative = inhibition) at 10uM": -6.87},
      {"molecule": "COc1ccc(CCNC(=O)C2CC(c3ccc(C(F)(F)F)cc3)=NO2)cc1", "note": "(centres unmarked)", "hERG current change (%, negative = inhibition) at 10uM": -6.74},
      {"molecule": "O=C(NCCCN1CCCC1=O)c1ccc(Cl)c(S(=O)(=O)N2CCCCC2)c1", "hERG current change (%, negative = inhibition) at 10uM": -24.1},
      {"molecule": "CCNc1nc(NCC)nc(NS(=O)(=O)c2ccc(N)cc2)n1", "hERG current change (%, negative = inhibition) at 10uM": 22.7},
      {"molecule": "Cc1ccc(SCc2nc3ncccn3c2Br)cc1", "hERG current change (%, negative = inhibition) at 10uM": -68},
      {"molecule": "CC(=O)N1CCC2(CC1)C(C#N)=C(N)OC1=C2C(=O)CC(C)(C)C1", "hERG current change (%, negative = inhibition) at 10uM": 8.09},
      {"molecule": "CCOC(=O)NNC(=S)Nc1c(C)n(C)n(-c2ccccc2)c1=O", "hERG current change (%, negative = inhibition) at 10uM": 4.89},
      {"molecule": "COc1ccc(NC(=O)CN2CCC(n3c(C)nc4cc(F)ccc43)CC2)c(OC)c1", "hERG current change (%, negative = inhibition) at 10uM": -4.64},
      {"molecule": "CC(C)=NN1C(c2nonc2N)=NOC1(C)C", "hERG current change (%, negative = inhibition) at 10uM": 6.47},
      {"molecule": "CC(=O)N1CC(C)Sc2ccc(S(=O)(=O)NCCc3cccc(C)c3)cc21", "note": "(centres unmarked)", "hERG current change (%, negative = inhibition) at 10uM": 0.141},
      {"molecule": "CSc1ccccc1C(=O)N1CCOCC1", "hERG current change (%, negative = inhibition) at 10uM": 20},
      {"molecule": "CCOc1ccc(-c2nnc3ccc(SCc4ccc(C(=O)OC)o4)nn23)cc1", "hERG current change (%, negative = inhibition) at 10uM": -24.4},
      {"molecule": "CCN(CC(=O)Nc1c(F)cccc1F)C(=O)CCc1nc2ccccc2c(=O)[nH]1", "hERG current change (%, negative = inhibition) at 10uM": 8.25},
      {"molecule": "Cc1ccc(OCc2cc(C(=O)NC(C)Cc3cccc(C)n3)no2)cn1", "note": "(centres unmarked)", "hERG current change (%, negative = inhibition) at 10uM": 17.8},
      {"molecule": "COc1cccc(CN(C)C(=O)Nc2cccc(C(F)(F)F)c2)c1OC", "hERG current change (%, negative = inhibition) at 10uM": -4.73},
      {"molecule": "Cc1ccc(CNC(=O)CCn2cc(-c3ccc(F)cc3)nc2-c2ccncc2)cc1", "hERG current change (%, negative = inhibition) at 10uM": -50.1},
      {"molecule": "COc1cc(CN(C)CCc2ccccn2)cc(OC)c1OC.O=C(O)C(=O)O", "hERG current change (%, negative = inhibition) at 10uM": -11.6},
      {"molecule": "CCOC(=O)Cc1csc(NC(=O)c2ccco2)n1", "hERG current change (%, negative = inhibition) at 10uM": 0.229},
      {"molecule": "CC(NC(=O)c1cnc2n(c1=O)CCS2)c1ccccc1", "note": "(centres unmarked)", "hERG current change (%, negative = inhibition) at 10uM": 3.42},
      {"molecule": "O=C(OCC(=O)N1CCc2ccccc2C1)c1ccc(OC(F)F)cc1", "hERG current change (%, negative = inhibition) at 10uM": -80.2},
      {"molecule": "COc1ccc(/C=N/NC(=O)CN2CCCC2)cc1", "hERG current change (%, negative = inhibition) at 10uM": -14.8},
      {"molecule": "Nc1ccc2nc3c(=O)n(C4CCCCC4)c(=O)[nH]c3nc2c1", "hERG current change (%, negative = inhibition) at 10uM": -0.914},
      {"molecule": "Cc1nn(-c2ccccn2)c2nc(-c3cccs3)cc(C(=O)NCc3ccco3)c12", "hERG current change (%, negative = inhibition) at 10uM": -67.3},
      {"molecule": "COc1cc(/C=C/CN2CCN(Cc3ccc(C)o3)C(CCO)C2)ccc1O", "note": "(centres unmarked)", "hERG current change (%, negative = inhibition) at 10uM": -6.62},
      {"molecule": "Cc1sc2nc(C)n(/N=C/c3ccccc3O)c(=O)c2c1C", "hERG current change (%, negative = inhibition) at 10uM": -7.37},
      {"molecule": "COc1cccc(OC)c1OCC(O)CN1CCN(c2ccccc2)CC1.Cl", "note": "(centres unmarked)", "hERG current change (%, negative = inhibition) at 10uM": -33.3},
      {"molecule": "CCCCn1c(=O)n(C)c(=O)c2c3c(sc21)COC(C)(C)C3", "hERG current change (%, negative = inhibition) at 10uM": -11.1},
      {"molecule": "CCn1c(O)c(/C(C)=N/N2CCCCC2c2cccnc2)c(=O)[nH]c1=S", "note": "(centres unmarked)", "hERG current change (%, negative = inhibition) at 10uM": -55.2}
    ]}
  ]
}
